In the library only some 1.1% were active in any assay of this set; here they are far more common.
LANA-H2B inh: blocks KSHV LANA binding to histone H2A/H2B | Q9QR71 | cell-free LANA-H2A/H2B peptide, fluorescence polarization | inhibition, % (no concentration beside the values) | actives 0.6% (n = 320,000) | AID 2629; in the data active means inhibition mostly above about 10%, no sharp cut-off; inactive means mostly below about 6.7%
IDE cell activ: activators of human insulin-degrading enzyme in cells | activation, % at 5.96 µM | HEK cells, FAbeta-B cleavage, fluorescence polarization; 0% vehicle, 100% cell-free pure enzyme wells | actives 0.073% (n = 340,000) | AID 493087 | P14735;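 active means activation above the mean of all tested compounds plus 3 SD, set per screening campaign, cut at about 17% in these data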
HDAC3 inh: blocks human histone deacetylase 3 | inhibition, % at 8.3 µM | recombinant HDAC3, fluorogenic peptide/trypsin coupled, fluorescence | O15379 | actives 0.15% (n = 320,000); in the data active means inhibition above about 26%, passing the limit was not always enough; inconclusive means no clear call, values can overlap the other calls
IDE inh: inhibitors of human insulin-degrading enzyme in cells; actives 0.41% (n = 320,000); AID 434962; P14735; inhibition, % at 5.59 µM; HEK cells, FAbetaB cleavage, fluorescence polarization;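 active means percent inhibition above the average of all tested compounds plus 3 SD, set per screening campaign, cut at about 16% in these data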;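 further: IDE supplied by intact live HEK cells; FP after avidin binding of uncleaved biotin substrate so inhibition keeps polarization high; 0% = DMSO wells and 100% = 60 µM reference IDE inhibitor Ii1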
* hit, by the source's call; ? = inconclusive; . = not tested or not shown; + = active, no number; ! = not active in a repeat.

SMILES	LANA-H2B inh	IDE cell activ	HDAC3 inh	IDE inh
C[n+]1c2cc(N)ccc2cc2ccc(N)cc21	.	39*	.	.
Cc1c(C(=O)Nc2ccccc2)cn2c(nc3ccccc32)c1C#N	5	3	0	5
O=C(c1ccc([N+](=O)[O-])cc1)N1CCCC1	-3	2	6	4
O=C1c2ccccc2-c2onc3ccc(NCCCn4ccnc4)c1c23	176*	.	5	-8
CN(CC(=O)N1CCCC1)S(=O)(=O)c1ccc2ccccc2c1	17*	3	0	9
COc1cccc(C(C)NC(=O)Nc2ccccc2Cl)c1 (stereo not drawn)	15*	4	3	9
O=C(NCCc1ccc(Cl)cc1)c1cnccn1	+	4	1	4
COc1ccccc1CNC(=O)C(C)n1cccc1C(=O)c1ccccc1 (stereo not drawn)	-1	-4	9	4
NS(=O)(=O)c1cc2c(cc1Cl)NC(c1ccccc1OCC(=O)O)NS2(=O)=O (stereo not drawn)	-6	-4	-4	6
O=C(Cn1c2ccccc2c(=O)c2ccccc21)N/N=C/c1ccc(N2CCCC2)c([N+](=O)[O-])c1	+	2	-3	-3
CC(C)(CNC(=O)c1ccccc1NS(C)(=O)=O)N1CCCCC1	2	1	-2	5
NC(=O)c1ccc(=O)n(Cc2ccc(Cl)cc2Cl)c1	-6	1	2	-5
CN(CC(=O)Nc1ccc(Cl)cc1)C1=NS(=O)(=O)c2ccccc21	27*	-1	2	-6
COc1ccc(/C=N\NC(=O)/C(=C\Nc2nccc(C)n2)NC(=O)c2ccccc2)cc1	-3	-1	3	13
CC(=O)Nc1cccc(N)c1	28*	1	5	1
CC(=O)Nc1ccc(NC(=O)COc2cc(O)c3c(c2)OC(C)(C)CC3=O)cc1	3	-2	0	0
CCCCCc1nnc(NC(=O)C2CCCO2)s1 (stereo not drawn)	6	36*	4	1
CC(C)CCc1noc(CN2CCN(CC(=O)NC(C)C)CC2)n1	-2	5	-2	3
CC1CCN(S(=O)(=O)c2ccc3c(c2)oc(=O)n3CC(=O)N2CCc3ccccc3C2)CC1	-1	-2	-1	0
COc1ccc(/C=C/C(=O)c2ccc3c4c(cccc24)CC3)cc1OC	3	6	-3	-3
CCOC(=O)c1c(CSC(=N)N)n(-c2ccc(C)cc2)c2cc(Br)c(OC(C)=O)cc12	1	18*	-1	2
CCN1C(=NCC(C)C)N[C@@H](c2cccc(C(F)(F)F)c2)C(C(=O)OC)=C1C	13*	0	-14	6
O=C(O)c1ccccc1N=Nc1ccc(O)cc1	-1	20*	4	-14
COc1cccc(CNC(=O)c2cccc(S(=O)(=O)N3CCN(c4ccc(F)cc4)CC3)c2)c1	22*	8	1	0
CCc1c(C)nc(SCc2ccccn2)[nH]c1=O	-5	3	9	-4
SMILES	LANA-H2B inh	IDE cell activ	HDAC3 inh	IDE inh
CC(=O)c1cnc(-c2ccccn2)s1	18*	4	-4	-2
CCCCc1c(C)[nH]c(=S)[nH]c1=O	2	4	-1	-1
CC(C)(C)C(=O)Nc1ccc(F)cc1[N+](=O)[O-]	12*	1	1	10
Cc1ccc(NC(=O)C2c3ccccc3Oc3ccccc32)c(C)c1	-3	1	9	2
O=C(CC1SC(N2CCOCC2)=NC1=O)Nc1ccc(Cl)c(C(F)(F)F)c1 (stereo not drawn)	22*	-3	6	3
Cc1cccc(C)c1Nc1nnc(SCC(=O)c2ccc(Br)s2)s1	-3	3	27*	-1
COc1cccc(OCCSc2nc(N)cc(N)n2)c1	-6	9	0	1
c1ccc(Nc2ccccn2)nc1	8.3*	-6	-3	-4
Cc1ccc(CSc2nc3nc(C)cc(C)n3n2)cc1	1	0	-9	5
O=C(NCc1ccco1)C1CCC(N2C(=O)c3ccccc3C2=O)CC1 (stereo not drawn)	23*	3	-1	-2
COc1ccc2noc3c2c1C(=O)c1ccccc1-3	167*	38*	.	-21
COc1ccc(N/C=C/C(=O)c2ccc(Cl)cc2)cc1	33*	0	-2	-3
Cc1cccc(C(=O)N2CC(=O)Nc3ccc(F)cc3C2c2ccc(F)cc2)c1 (stereo not drawn)	3	-2	1	-1
CC(=O)Nc1nc2n(n1)C(c1ccccc1)C=C(c1ccccc1)N2 (stereo not drawn)	9	4	-5	2
COc1cccc2c1C(=O)c1c(O)c3c(c(O)c1C2=O)C[C@@](O)(C(=O)CO)C[C@@H]3O[C@H]1C[C@H](N)[C@@H](O)[C@H](C)O1	27*	-9	-5	2
COc1ccccc1CCn1cnc2c3cc(C)ccc3n(C)c2c1=O	24*	1	-9	0
COc1ccc(-c2oc3ccccc3c2C(=O)Oc2ccccc2)cc1	-4	3	-60	2
O=C(COc1ccccc1F)Nc1ccc(S(=O)(=O)N2CCCC2)cc1	2	2	-1	2
CC(C)(C)N(Cc1ccccc1)C(=O)c1ccc(Br)o1	9.6*	1	-1	-6
O=C(Nc1ccccc1Cl)C1CCCN(S(=O)(=O)c2ccc(F)cc2)C1 (stereo not drawn)	8.8*	7	2	2
CCN(CC)S(=O)(=O)c1ccc(N2CCCC2)c(NC(=O)CC(C)(C)C)c1	4	2	.	4
COc1ccccc1N1CCN(CC(O)COc2cccc3ccccc23)CC1 (stereo not drawn)	24*!	9	4	-2
O=C(CN1C(=O)CSc2ccc(S(=O)(=O)N3CCCCC3)cc21)NCc1ccccc1	56*	1	-1	-3
CCCCn1c(N)c(N(CCC(C)C)C(=O)CCCc2nc3ccccc3s2)c(=O)[nH]c1=O	4	-1	-11	-3
CC(NC(=O)COC(=O)C1CCN(c2ccc(C(F)(F)F)cn2)CC1)c1ccc(F)cc1 (stereo not drawn)	17*	-21	12	8
SMILES	LANA-H2B inh	IDE cell activ	HDAC3 inh	IDE inh
CCOC(=O)c1c(C)n(OCc2ccccc2)c2ccc3c(no[n+]3[O-])c12	-7	3	3	-2
COc1cccc(N2CCN(c3ncnc4c3[nH]c3ccccc34)CC2C)c1 (stereo not drawn)	-4	.	4	25*
O=C(O)c1cccc(Cn2c(Cl)c(/C=N/NC(=O)c3ccccc3Cl)sc2=O)c1	1	2	8	-3
COc1cc2c3nnc(-c4ccc(F)cc4)c-3cn(Cc3ccccc3)c2cc1OC	9	-5	-10	7
CC(C)CNC(=S)N(CCO)Cc1cc2cc3c(cc2[nH]c1=O)OCO3	2	1	1	5
Cc1ccc(N2C(=O)c3cccc4c(C(=O)O)ccc(c34)C2=O)cc1	-2	.	-1	3
Cc1c2cc(O)c(=O)cc-2oc2cc(O)c(O)cc12	114*	-24	-1	8
